# Measurements reported in PubChem BioAssay (Tox21).
# Values joined by “and” are separate entries in the source; they are usually repeats but may differ in a detail not shown here. Equal entries are not always repeated. Records with an inconclusive call do not appear. A call without a number means that no potency is given here. Some structures have more than one record in an assay (separate samples or runs), and their calls can disagree. Active and inactive are the calls of the source. Unless noted, calls come from the whole dose curve; as a rule, active = well fitted curve in the direction sought with a large enough effect in the repeat runs; inconclusive = weak or mixed curves; inactive = no such curve, though single readings can be large; an effect the other way counts as inactive or inconclusive.
# What was measured:
# [1] = qHTS assay for identifying genotoxic compounds that show differential cytotoxicity against isogenic chicken DT40 cell lines with known DNA damage response pathways - wild type cell line (AID 743012); note: nearly all actives have a fitted effect of over 60% in size; note: potency is the fitted concentration of half-maximal effect
# Outline: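 CellTiter-Glo luminescence readout of viability in wild type DT40 cells after 40 h compound exposure at 37 C/5% CO2; 300 cells/well; reagent incubated 30 min at room temperature before reading.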
# [2] = qHTS assay for identifying genotoxic compounds that show differential cytotoxicity against isogenic chicken DT40 cell lines with known DNA damage response pathways - Rev3 mutant cell line (AID 743014); note: nearly all actives have a fitted effect of over 55% in size; note: potency is the fitted concentration of half-maximal effect
# [3] = qHTS assay for identifying genotoxic compounds that show differential cytotoxicity against isogenic chicken DT40 cell lines with known DNA damage response pathways - Rad54/Ku70 mutant cell line (AID 743015); note: nearly all actives have a fitted effect of over 60% in size; note: potency is the fitted concentration of half-maximal effect
# [4] = qHTS assay to identify small molecule antagonists of the androgen receptor (AR) signaling pathway - cell viability counter screen (AID 743033; note: nearly all actives have a fitted effect of over 45% in size; note: potency is the fitted concentration of half-maximal effect)
# [5] = qHTS assay to identify small molecule antagonists of the androgen receptor (AR) signaling pathway using the MDA cell line - cell viability counter screen (AID 743041; note: nearly all actives have a fitted effect of over 45% in size; note: potency is the fitted concentration of half-maximal effect)
# Outline: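 In this qHTS counter assay, fluorescence intensity after CellTiter-Fluor addition indicated viability of MDA-kb2 AR-luc cells given compounds and R1881 for 16 h at 37C.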
# [6] = qHTS assay to identify small molecule antagonists of the thyroid receptor (TR) signaling pathway - cell viability counter screen (AID 743064); note: nearly all actives have a fitted effect of over 50% in size; note: potency is the fitted concentration of half-maximal effect
# Outline: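 GH3.TRE-Luc rat pituitary cells carrying a TRE-luciferase reporter were treated with compound plus 1 nM T3 (final) for 23.5 h at 37 °C. Viability was then read in the same wells by CellTiter-Fluor fluorescence after a further 30 min.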
# [7] = qHTS assay to identify small molecule antagonists of the thyroid receptor (TR) signaling pathway (AID 743065); note: nearly all actives have a fitted effect of over 55% in size; note: potency is the fitted concentration of half-maximal effect
# Outline: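 GH3.TRE-Luc rat pituitary cells carrying two TR response elements driving luciferase were plated for 4 h, given compound plus 1 nM T3 (final), and incubated 23.5 h at 37 C. ONE-Glo luminescence measured reporter inhibition; CellTiter-Fluor fluorescence tracked cytotoxicity.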
# [8] = system: thyroid hormone receptor (rat, GH3 cells); experiment: qHTS assay to identify small molecule agonists of the thyroid receptor (TR) signaling pathway (AID 743066; calls by dose curve)
# [9] = qHTS assay to identify small molecule antagonists of the estrogen receptor alpha (ER-alpha) signaling pathway - cell viability counter screen (AID 743074; calls by dose curve;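 note: HEK293 cells carrying ER-alpha-UAS-bla reporter stimulated with 17beta-estradiol; nearly all actives have a fitted effect of over 45% in size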; note: potency is the fitted concentration of half-maximal effect)
# [10] = qHTS assay to identify small molecule antagonists of the estrogen receptor alpha (ER-alpha) signaling pathway using the BG1 cell line - cell viability counter screen (AID 743081);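 note: compound given together with 17beta-estradiol as the ER stimulus; nearly all actives have a fitted effect of over 45% in size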; note: potency is the fitted concentration of half-maximal effect
# Aromatase (Homo sapiens) = Aromatase (Homo sapiens) (UniProt P11511); experiment: qHTS assay to identify aromatase inhibitors (AID 743083); note: nearly all actives have a fitted effect of over 55% in size; note: potency is the fitted concentration of half-maximal effect
# Chain of Aromatase (Homo sapiens) (P11511 whole entry, looked up): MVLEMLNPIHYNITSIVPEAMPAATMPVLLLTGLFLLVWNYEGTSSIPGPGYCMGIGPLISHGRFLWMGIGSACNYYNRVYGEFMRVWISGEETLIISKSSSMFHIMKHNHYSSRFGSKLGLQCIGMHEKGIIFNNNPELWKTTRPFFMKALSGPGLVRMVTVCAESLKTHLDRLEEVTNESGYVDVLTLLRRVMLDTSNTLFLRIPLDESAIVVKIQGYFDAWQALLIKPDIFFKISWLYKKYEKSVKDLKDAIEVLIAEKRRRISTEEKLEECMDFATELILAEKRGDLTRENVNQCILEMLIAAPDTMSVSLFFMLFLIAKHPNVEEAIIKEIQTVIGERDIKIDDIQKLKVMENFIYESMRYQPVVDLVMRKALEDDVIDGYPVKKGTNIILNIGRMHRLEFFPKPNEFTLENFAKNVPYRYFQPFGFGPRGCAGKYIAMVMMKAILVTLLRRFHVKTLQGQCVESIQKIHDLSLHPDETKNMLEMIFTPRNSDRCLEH
# [11] = qHTS assay to identify small molecule antagonists of the glucocorticoid receptor (GR) signaling pathway - cell viability counter screen (AID 720693); note: nearly all actives have a fitted effect of over 55% in size
# [12] = target: Estrogen receptor (Homo sapiens) (UniProt P03372); experiment: qHTS assay to identify small molecule antagonists of the estrogen receptor alpha (ER-alpha) signaling pathway (AID 743069; active = well fitted curve in the direction sought with a large enough effect in the signal ratio in the repeat runs, not every such curve was filed as active; the % refers to the signal ratio)
# Chain of Estrogen receptor (Homo sapiens) (P03372 whole entry, looked up): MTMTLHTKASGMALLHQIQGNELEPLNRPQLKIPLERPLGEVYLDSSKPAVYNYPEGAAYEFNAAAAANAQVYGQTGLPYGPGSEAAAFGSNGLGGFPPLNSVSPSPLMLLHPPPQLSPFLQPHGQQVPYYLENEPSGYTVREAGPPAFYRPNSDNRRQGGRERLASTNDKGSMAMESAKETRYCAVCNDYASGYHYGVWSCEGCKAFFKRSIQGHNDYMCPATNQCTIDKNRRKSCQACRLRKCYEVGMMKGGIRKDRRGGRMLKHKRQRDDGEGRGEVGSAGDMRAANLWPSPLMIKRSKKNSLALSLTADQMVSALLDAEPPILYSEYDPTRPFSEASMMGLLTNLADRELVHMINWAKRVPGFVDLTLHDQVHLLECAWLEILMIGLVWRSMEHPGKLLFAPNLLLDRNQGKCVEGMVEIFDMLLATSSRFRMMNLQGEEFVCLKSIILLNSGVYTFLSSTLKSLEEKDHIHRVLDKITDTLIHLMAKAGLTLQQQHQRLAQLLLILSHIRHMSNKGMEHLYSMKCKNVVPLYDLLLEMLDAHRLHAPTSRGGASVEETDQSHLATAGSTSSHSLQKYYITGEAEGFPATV
# Outline: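 A 17beta-estradiol challenge was applied right after compound transfer to ER-alpha-UAS-bla HEK293 cells previously kept in charcoal-stripped serum. Plates stood 18 hr at 37C and 5% CO2; fluorescence was read following 2 hr FRET substrate loading at room temperature.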
# [13] = target: Estrogen receptor (Homo sapiens) (UniProt P03372); experiment: qHTS assay to identify small molecule agonists of the estrogen receptor alpha (ER-alpha) signaling pathway (AID 743075; calls by dose curve; note: potency is the fitted concentration of half-maximal effect)
# [14] = qHTS assay to identify small molecule antagonists of the estrogen receptor alpha (ER-alpha) signaling pathway using the BG1 cell line (AID 743080; calls by dose curve;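 note: BG1 cells stimulated with 17beta-estradiol alongside compound; series mostly up to about 70 µM; nearly all actives have a fitted effect of over 25% in size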)
# Outline: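 Readout is ONE-Glo luminescence, taken 30 min at room temperature after reagent addition, preceded by a CellTiter-Fluor viability read; BG1-Luc-4E2 cells had received compound and 17beta-estradiol for 21.5 h at 37 C.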
# [15] = target: Androgen receptor (Homo sapiens) (UniProt P10275); experiment: qHTS assay to identify small molecule antagonists of the androgen receptor (AR) signaling pathway (AID 743035; active = well fitted inhibition curve with a large enough effect in the signal ratio in the repeat runs, not every such curve was filed as active; the % refers to the signal ratio; note: potency is the fitted concentration of half-maximal effect)
# Chain of Androgen receptor (Homo sapiens) (P10275 whole entry, looked up): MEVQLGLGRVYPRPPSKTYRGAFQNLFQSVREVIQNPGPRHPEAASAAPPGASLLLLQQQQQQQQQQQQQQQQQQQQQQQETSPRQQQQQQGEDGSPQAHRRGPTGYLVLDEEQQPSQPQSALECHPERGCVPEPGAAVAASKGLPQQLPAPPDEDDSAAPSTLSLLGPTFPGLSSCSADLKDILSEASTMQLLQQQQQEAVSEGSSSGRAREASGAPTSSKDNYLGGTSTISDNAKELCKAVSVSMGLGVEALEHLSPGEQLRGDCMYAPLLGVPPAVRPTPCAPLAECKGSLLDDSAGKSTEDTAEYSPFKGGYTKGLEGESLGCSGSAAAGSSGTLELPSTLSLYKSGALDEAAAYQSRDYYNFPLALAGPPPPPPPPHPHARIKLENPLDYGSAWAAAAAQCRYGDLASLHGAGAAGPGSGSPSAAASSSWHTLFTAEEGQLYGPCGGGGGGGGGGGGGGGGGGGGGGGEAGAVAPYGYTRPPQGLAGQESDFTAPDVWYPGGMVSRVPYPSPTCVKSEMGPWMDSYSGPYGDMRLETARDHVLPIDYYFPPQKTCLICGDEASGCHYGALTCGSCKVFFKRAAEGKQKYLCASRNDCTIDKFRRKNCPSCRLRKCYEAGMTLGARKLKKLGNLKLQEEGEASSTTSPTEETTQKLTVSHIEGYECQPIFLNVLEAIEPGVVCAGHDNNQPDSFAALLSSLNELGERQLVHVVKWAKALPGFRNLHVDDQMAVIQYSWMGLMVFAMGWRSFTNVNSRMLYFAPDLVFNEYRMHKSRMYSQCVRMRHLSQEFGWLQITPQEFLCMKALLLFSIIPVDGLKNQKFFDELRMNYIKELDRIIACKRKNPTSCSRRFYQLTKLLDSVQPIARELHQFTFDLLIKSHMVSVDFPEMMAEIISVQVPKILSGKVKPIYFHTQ
# Outline: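 AR-bla HEK293 reporter cells; 4 h settle at 37C/5% CO2; compound + R1881 agonist, 16 h at 37C; LiveBLAzer B/G FRET substrate 2 h RT; fluorescence intensity read. qHTS format.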
# [16] = target: Androgen receptor (Homo sapiens) (UniProt P10275); experiment: qHTS assay to identify small molecule agonists of the androgen receptor (AR) signaling pathway (AID 743036; active = well fitted activation curve with a large enough effect in the signal ratio in the repeat runs, with a control signal flat, not every such curve was filed as active; the % refers to the signal ratio)
# Outline: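 HEK293 cells stably carrying a UAS-driven beta-lactamase reporter (GeneBLAzer AR-UAS-bla-GripTite) were plated at 2,000 cells/well, rested 4 h at 37C, then exposed to compounds in DMSO for 16 h. LiveBLAzer B/G FRET substrate was added for 2 h at room temperature; fluorescence read.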
# [17] = target: Androgen receptor (Homo sapiens) (UniProt P10275); experiment: qHTS assay to identify small molecule agonists of the androgen receptor (AR) signaling pathway using the MDA cell line (AID 743040; note: nearly all actives have a fitted effect of over 20% in size)
# Outline: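 Cell-based luciferase reporter: MDA-kb2, MMTV promoter (AR + GR response elements). 16 h compound exposure at 37C; ONE-Glo, 30 min RT, luminescence.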
# [18] = target: Androgen receptor (Homo sapiens) (UniProt P10275); experiment: qHTS assay to identify small molecule antagonists of the androgen receptor (AR) signaling pathway using the MDA cell line (AID 743042; note: nearly all actives have a fitted effect of over 55% in size; note: potency is the fitted concentration of half-maximal effect)
# Outline: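 MDA-kb2 cells (human breast carcinoma, stably carrying an MMTV-luciferase reporter responsive to AR and GR) were plated at 3,000 cells/well and preincubated 5 hr at 37C, then given compound plus R1881 agonist for 16 h. ONE-Glo luminescence was read.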
# [19] = target: Estrogen receptor (Homo sapiens) (UniProt P03372); experiment: qHTS assay to identify small molecule agonists of the estrogen receptor alpha (ER-alpha) signaling pathway using the BG1 cell line (AID 743079); note: nearly all actives have a fitted effect of over 20% in size; note: potency is the fitted concentration of half-maximal effect
Structure (SMILES),Potency [1],Potency [2],Potency [3],Potency [4],Potency [5],Potency [6],Potency [7],Potency [8],Potency [9],Potency [10],Potency (Aromatase (Homo sapiens)),Potency [11],Potency [12],Potency [13],Potency [14],Potency [15],Potency [16],outcome [17],Potency [18],Potency [19]
COc1ccc(CCN2CCC(Nc3nc4ccccc4n3Cc3ccc(F)cc3)CC2)cc1,5.96 µM (active) and 7.01 µM (active),7.5 µM (active) and 6.25 µM (active),8.41 µM (active) and 8.82 µM (active),21.3 µM (active) and 6.3 µM (active),39.4 µM (active),5.31 µM (active) and 1.25 µM (active),5.96 µM (active) and 1.57 µM (active),inactive,12.6 µM (active),55.7 µM (active),6.25 µM (active),,,,,,,,,
CC(C)(C)NCC(O)c1cc(O)cc(O)c1 (configuration not stated),inactive,,inactive,inactive,inactive,,inactive,inactive,inactive,inactive,inactive,,,,,,,,,
C1COC(NC(C2CC2)C2CC2)=N1,inactive,,,,inactive,,29.8 µM (active),inactive,inactive,inactive,inactive,inactive,inactive,inactive,inactive,,,,,
COc1ccc(Cc2cnc(N)nc2N)cc1OC,,,,inactive,inactive,inactive,inactive,inactive,inactive,inactive,inactive,inactive,inactive,inactive,inactive,inactive,inactive,inactive,inactive,inactive
Nc1ccc2cc3ccccc3cc2c1,inactive,,,inactive,inactive,,inactive,inactive,,inactive,inactive,inactive,,,,,,,,9.86 µM (active) and 24.3 µM (active)
CCCCCC(=O)O[C@]1(C(C)=O)CC[C@H]2[C@@H]3CCC4=CC(=O)CC[C@]4(C)[C@H]3CC[C@@]21C,3.76 µM (active) and 3.83 µM (active),3.76 µM (active) and 2.15 µM (active),7.5 µM (active) and 5.41 µM (active),inactive and 24.4 µM (active),inactive,18.8 µM (active),10.6 µM (active) and 19.2 µM (active),inactive,,inactive,inactive and 54.1 µM (active),,,inactive,,,,,,
Cc1c(O)cccc1C(=O)N[C@@H](CSc1ccccc1)[C@H](O)CN1C[C@H]2CCCC[C@H]2C[C@H]1C(=O)NC(C)(C)C,11.9 µM (active) and 29.8 µM (active),13.3 µM (active) and 23.7 µM (active),13.3 µM (active) and 18.8 µM (active),19 µM (active) and 16.9 µM (active),27.8 µM (active) and 59.5 µM (active),5.31 µM (active) and 2.11 µM (active),,inactive,53.5 µM (active),18.8 µM (active) and 26.6 µM (active),26.6 µM (active) and 23.7 µM (active),,,,,10.7 µM (active) and 6.74 µM (active),,inactive,26.6 µM (active) and 29.8 µM (active),
CC(=O)OCC1=C(C(=O)O)N2C(=O)[C@@H](NC(=O)Cc3cccs3)[C@H]2SC1,,,inactive,inactive,inactive,inactive,inactive,inactive,inactive,inactive,inactive,inactive,,,,,,,,
C[N+]1([O-])CCOCC1,inactive,inactive,inactive,inactive,inactive,,inactive,inactive,inactive,inactive,inactive,,,,,,,,,
C=CC(=O)OCCCCCCOC(=O)C=C,24.3 µM (active),55.1 µM (active) and 30.6 µM (active),69.4 µM (active) and 24.3 µM (active),,inactive,55.1 µM (active) and 54.5 µM (active),27.6 µM (active) and 43.3 µM (active),inactive,inactive,inactive,,,,,,,,inactive,,inactive
CCCCOCCOC(=O)c1ccccc1C(=O)OCCOCCCC,,42.4 µM (active) and 27.3 µM (active),42.4 µM (active) and 61.1 µM (active),53.8 µM (active) and inactive,inactive,inactive,30 µM (active),inactive,inactive,inactive,inactive,inactive,inactive,inactive,inactive,,,,,inactive
N[C@@H]1CONC1=O,inactive,,inactive,inactive,inactive,,,,,inactive,inactive,,,,,,,,,
c1ccc2cc3c(ccc4ccccc43)cc2c1,,,inactive,inactive,inactive,inactive,inactive,inactive,inactive,inactive,inactive,inactive,,55.1 µM [activator] (active) and inactive,inactive,,,,,54.6 µM (active) and 48.6 µM (active)
NC(=Nc1ccccc1)Nc1ccccc1,,inactive and 42 µM (active),inactive and 61.1 µM (active),inactive,inactive,,inactive,inactive,inactive,,21.1 µM (active),inactive,inactive,inactive,,,,,,
